# Only some compounds are listed: those with a hit (about 27% of all), similar ones and a draw of the others.
# CYP2C19 act: cytochrome P450 2C19 (human) activation | recombinant CYP2C19, luciferin-H EGE luminescence; hits give high values; 0 = fully inhibited enzyme, 1 = untreated enzyme | activation factor at 5 µM | 96,000 tested, under 10 active;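 active = activation factor of at least 2 at 5 µM in the primary screen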
# Cav3 T inh: blocks human Cav3.2 T-type calcium channel; O95180; Cav3.2-expressing cells, Fluo-4 calcium fluorescence FDSS; hits give low values; B-score at 10 µM; 100,000 tested, 4% active;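 active = single-dose well whose peak fluorescence ratio is a statistical outlier from its plate by either plate-standardised score or position-corrected B-score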
# CYP2C9 act: activators of human CYP2C9 | 96,000 tested, 1.4% active | P11712 | recombinant CYP2C9, luciferin-H conversion, luminescence; hits give high values; factor 1 = untreated enzyme, 0 = blocked | AID 1024 | activation factor at 5 µM;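 active = activation factor of 2 or more for CYP2C9 at a 5 µM dose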
# Target sequence (P11712 whole entry, looked up): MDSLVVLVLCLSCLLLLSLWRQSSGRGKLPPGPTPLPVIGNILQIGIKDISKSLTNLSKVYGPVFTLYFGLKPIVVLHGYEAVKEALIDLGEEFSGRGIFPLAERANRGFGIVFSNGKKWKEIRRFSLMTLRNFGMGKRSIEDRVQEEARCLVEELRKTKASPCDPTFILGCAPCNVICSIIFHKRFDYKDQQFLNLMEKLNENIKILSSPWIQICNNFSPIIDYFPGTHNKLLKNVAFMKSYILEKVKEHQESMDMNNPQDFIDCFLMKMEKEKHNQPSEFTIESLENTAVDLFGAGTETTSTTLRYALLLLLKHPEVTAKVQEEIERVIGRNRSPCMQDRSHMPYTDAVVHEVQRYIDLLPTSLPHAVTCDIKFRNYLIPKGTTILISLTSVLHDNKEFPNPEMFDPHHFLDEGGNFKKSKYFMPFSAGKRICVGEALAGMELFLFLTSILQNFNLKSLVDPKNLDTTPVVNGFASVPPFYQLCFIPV
# CYP2C19 inh: blocks human cytochrome P450 2C19; CYP2C19 Supersomes, luciferin-H EGE luminescence, 30 min; inhibition, % at 5 µM; 96,000 tested, 21% active; AID 778;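 active = CYP2C19 inhibition above a set limit at 5 µM in the primary screen, cut at about 50% in these data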
# CYP2C9 inh: human CYP2C9 inhibition; P11712; inhibition, % at 5 µM; 96,000 tested, 20% active; CYP2C9 Supersomes, luciferin-H conversion, luminescence; AID 777;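 active = blocking of liver enzyme CYP2C9 beyond about 50% at 5 µM, limit read from the data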
# Hits are given with their value; – = inactive; · = no result shown.
SMILES,CYP2C19 act,Cav3 T inh,CYP2C9 act,CYP2C19 inh,CYP2C9 inh
COn1c(SC2CCCCC2)nc2ccccc2c1=O,–,–,–,78.0,81.7
CCn1c(SCC(=O)Nc2nc(C)cs2)nnc1C(NC(=O)c1ccccc1Cl)C(C)C (stereo not given),–,–,–,52,–
COc1cc(OC)cc(C(=O)N2CCN(Cc3ccccc3C(F)(F)F)CC2)c1,–,–,–,78,–
CCCCC(=O)NCCNC(=O)c1cc(OCC(F)(F)F)ccc1OCC(F)(F)F,–,–,–,–,–
CCn1cc(C(=O)N2CCN(C(=O)c3ccco3)CC2)c2cc(OC)c(OC)cc2c1=O,–,–,–,–,–
CS(=O)(=O)N1CCC(C(=O)NCc2ccc(F)cc2Cl)CC1,–,–,–,–,–
CC(=O)c1cccc(S(=O)(=O)NCC(c2ccco2)N2CCCCC2)c1 (stereo not given),–,–,–,75.3,–
C=CCOc1ccc2ccccc2c1/C=N/O,–,-1.53,–,–,–
Cc1cc(C)c(S(C)(=O)=O)c(Oc2ccccc2C)n1,–,–,–,–,–
O/N=C1\CCc2cc(Cl)ccc21,–,2.4,–,–,–
Cc1cc(C(=O)OCC(=O)NCc2ccco2)c(C)n1-c1ccc(F)cc1,–,-4.4,–,–,–
Cc1ccc(OC(=O)CCC(=O)N2CCc3ccccc32)cc1,–,–,–,–,–
Cn1c(SCc2nc3ccccc3[nH]2)nnc1-c1cccnc1,–,–,–,–,–
COC(=O)c1ccc(C2C(C(=O)Nc3ccccc3C)=C(C)Nc3ncnn32)cc1 (stereo not given),–,–,–,–,–
CCn1cc(C(=O)OCC(=O)Nc2cc(S(=O)(=O)N(C)C)ccc2C)c(=O)c2ccc(C)nc21,–,–,–,–,–
Cc1ccc(C)c(S(=O)(=O)Nc2ccc(O)cc2)c1,–,–,–,72,–
COCCn1c(SCC#N)nnc1-c1ccc2c(c1)OCO2,–,–,–,–,–
Nn1c(SC/C=C/c2ccccc2)nnc1-c1ccncc1,–,·,–,54,–
CCCCC1CC(CSc2ncn[nH]2)OC1=O (stereo not given),–,–,–,80,–
COc1ccc(NS(=O)(=O)Cc2ccccc2Cl)cn1,–,–,–,63.8,–
CCCOc1ccc(NC(=O)CC2C(=O)N(C)C(=S)N2Cc2cccs2)cc1 (stereo not given),·,-3.9,·,·,·
COC(=O)C1=C(C)OC(N)=C(C#N)C1c1cccnc1 (stereo not given),–,–,–,–,–
CCOC(=O)c1c(C)[nH]c(C)c1C(=O)COc1ccc(NC(=O)c2ccco2)cc1,–,–,–,88,93
CN(CC(=O)Nc1ccc(C#N)cc1)Cc1ccc(Cl)cc1Cl,–,-4.2,–,94,90
CC(C)(C)S(=O)(=O)c1c(C(=O)O)cccc1C(=O)O,–,–,–,–,–
SMILES,CYP2C19 act,Cav3 T inh,CYP2C9 act,CYP2C19 inh,CYP2C9 inh
COc1ccccc1C(=O)N(Cc1nc(-c2ccc(Cl)cc2)no1)C(C)C,–,–,–,64,–
COc1ccccc1CC(=O)N1CCCC1,–,–,–,–,–
CC(=O)Nc1ccc(S(=O)(=O)N(Cc2ccco2)CC2CCCO2)cc1 (stereo not given),–,·,–,73,–
N#Cc1cccc(Cn2nnc(-c3ccccc3)n2)c1,–,–,–,69.4,–
Cc1c(O)ccc2c3c(c(=O)oc12)CCC(C)C3 (stereo not given),–,–,–,93,–
CCOc1cc(CNCCO)cc(Br)c1OCc1ccc(Cl)cc1Cl,–,–,–,–,–
CCCn1nnc(NC(=O)c2cc(Br)cc(Br)c2OC)n1,–,–,–,83,–
Cc1cccc(N2C(N)=NC(N)=NC23CCCCC3)c1,–,–,–,–,–
CCc1ccc(NC(=O)N(CCCN2CCOCC2)C(C)c2cc3cccc(OC)c3o2)cc1 (stereo not given),–,–,–,–,68.4
Cc1cc(C)c(S(=O)(=O)n2ccc(-c3ccc(OCCN(C)c4ccccn4)cc3)n2)c(C)c1,–,–,–,–,57
Cc1ccc(Cl)cc1N1CCN(C(CC(C)C)c2nnnn2CC2CCCO2)CC1 (stereo not given),–,–,–,–,–
O=C(Nc1ccc(Cl)cc1)N1CCC(c2nc(-c3ccc(F)cc3)no2)CC1,–,–,–,–,–
O=c1c(/C=N/O)c(Nc2ccccc2)nc2ccccn12,–,–,–,–,50.1

# Bioassay records as filed in PubChem BioAssay.
